# Assay results published in the supplement of paper PMC7261846.
# Counter-ions that a name gives are not always drawn. ± gives the uncertainty stated by the source.
# System: Candida albicans SNY425 biofilm
# Experiment: biofilm OD600 with compound plus antifungal (OD600 (absorbance)); higher = more biofilm remaining
# Conditions: assay detail: disruption of 24-h mature biofilm (compound + antifungal for a second 24 h)
row,Structure (SMILES),biofilm OD600
1,NC(=O)c1cccc(-c2cccc(OC(=O)NC3CCCCC3)c2)c1 + CC[C@H](C)C[C@H](C)CCCCCCCCC(=O)N[C@H]1C[C@@H](O)[C@@H](NCCN)NC(=O)[C@@H]2[C@@H](O)CCN2C(=O)[C@H]([C@H](O)CCN)NC(=O)[C@H]([C@H](O)[C@@H](O)c2ccc(O)cc2)NC(=O)[C@@H]2C[C@@H](O)CN2C(=O)[C@H]([C@@H](C)O)NC1=O [caspofungin] (first compound 12.5 µM),0.283 ± 0.011
2,O=C(O[C@@H]1Cc2c(O)cc(O)cc2O[C@@H]1c1cc(O)c(O)c(O)c1)c1cc(O)c(O)c(O)c1 [Epigallocatechin gallate] + OC(Cn1cncn1)(Cn1cncn1)c1ccc(F)cc1F [fluconazole] (first compound 12.5 µM),0.262 ± 0.011
3,O=C1Nc2ccc([N+](=O)[O-])cc2C1=O [5-Nitroisatin] + CC[C@H](C)C[C@H](C)CCCCCCCCC(=O)N[C@H]1C[C@@H](O)[C@@H](NCCN)NC(=O)[C@@H]2[C@@H](O)CCN2C(=O)[C@H]([C@H](O)CCN)NC(=O)[C@H]([C@H](O)[C@@H](O)c2ccc(O)cc2)NC(=O)[C@@H]2C[C@@H](O)CN2C(=O)[C@H]([C@@H](C)O)NC1=O [caspofungin] (first compound 12.5 µM),0.255 ± 0.0081
4,CCCC[C@@H](C=O)NC(=O)[C@H](CC(C)C)NC(=O)OCc1ccccc1 [Calpeptin] + C[C@@H]1[C@H](O)[C@@H](C)/C=C/C=C/C=C/C=C/C=C/C=C/C=C/[C@H](O[C@@H]2O[C@H](C)[C@@H](O)[C@H](N)[C@@H]2O)C[C@@H]2O[C@](O)(C[C@@H](O)C[C@@H](O)[C@H](O)CC[C@@H](O)C[C@@H](O)CC(=O)O[C@H]1C)C[C@H](O)[C@H]2C(=O)O [amphotericin B] (first compound 12.5 µM),0.266 ± 0.0066
5,CC(C)(C)NC(=O)[C@@H]1C[C@@H]2CCCC[C@@H]2CN1C[C@@H](O)[C@H](Cc1ccccc1)NC(=O)[C@H](CC(N)=O)NC(=O)c1ccc2ccccc2n1 [saquinavir] + C[C@@H]1[C@H](O)[C@@H](C)/C=C/C=C/C=C/C=C/C=C/C=C/C=C/[C@H](O[C@@H]2O[C@H](C)[C@@H](O)[C@H](N)[C@@H]2O)C[C@@H]2O[C@](O)(C[C@@H](O)C[C@@H](O)[C@H](O)CC[C@@H](O)C[C@@H](O)CC(=O)O[C@H]1C)C[C@H](O)[C@H]2C(=O)O [amphotericin B] (first compound 12.5 µM),0.243 ± 0.0076

# Same assay, conditions: assay detail: sustained inhibition (compound + antifungal during 90-min adherence and 24-h growth)
row,Structure (SMILES),biofilm OD600
1,O=C(NCCCCN1CCOCC1)c1cc2ccccc2o1 + CC[C@H](C)C[C@H](C)CCCCCCCCC(=O)N[C@H]1C[C@@H](O)[C@@H](NCCN)NC(=O)[C@@H]2[C@@H](O)CCN2C(=O)[C@H]([C@H](O)CCN)NC(=O)[C@H]([C@H](O)[C@@H](O)c2ccc(O)cc2)NC(=O)[C@@H]2C[C@@H](O)CN2C(=O)[C@H]([C@@H](C)O)NC1=O [caspofungin] (first compound 12.5 µM),0.202 ± 0.01
2,NC(N)=NCCC[C@H](NC(=O)[C@@H]1CCCN1C(=O)[C@H](N)Cc1ccccc1)C(=O)CCl + CC[C@H](C)C[C@H](C)CCCCCCCCC(=O)N[C@H]1C[C@@H](O)[C@@H](NCCN)NC(=O)[C@@H]2[C@@H](O)CCN2C(=O)[C@H]([C@H](O)CCN)NC(=O)[C@H]([C@H](O)[C@@H](O)c2ccc(O)cc2)NC(=O)[C@@H]2C[C@@H](O)CN2C(=O)[C@H]([C@@H](C)O)NC1=O [caspofungin] (first compound 12.5 µM),0.189 ± 0.011
3,CC1CNc2c(cccc2S(=O)(=O)N[C@@H](CCCNC(=N)N)C(=O)N2CC[C@@H](C)C[C@@H]2C(=O)O)C1 (stereo partly specified) [Argatroban] + OC(Cn1cncn1)(Cn1cncn1)c1ccc(F)cc1F [fluconazole] (first compound 12.5 µM),0.113 ± 0.0066
4,CCCCCCCCCC(=O)N[C@@H](CCCN=C(N)N)C(=O)N[C@H](C(=O)N[C@@H](CCCCN)C(=O)N[C@@H](CCCN=C(N)N)C(=O)CCl)C(C)C + C[C@@H]1[C@H](O)[C@@H](C)/C=C/C=C/C=C/C=C/C=C/C=C/C=C/[C@H](O[C@@H]2O[C@H](C)[C@@H](O)[C@H](N)[C@@H]2O)C[C@@H]2O[C@](O)(C[C@@H](O)C[C@@H](O)[C@H](O)CC[C@@H](O)C[C@@H](O)CC(=O)O[C@H]1C)C[C@H](O)[C@H]2C(=O)O [amphotericin B] (first compound 4 µM),0.188 ± 0.0044
5,CCCC[C@@H](C=O)NC(=O)OC(C)(C)C + OC(Cn1cncn1)(Cn1cncn1)c1ccc(F)cc1F [fluconazole] (first compound 12.5 µM),0.117 ± 0.0068
6,O=C(O)CNC(=O)C(CS)Cc1ccccc1 (racemic) [DL-Thiorphan] + OC(Cn1cncn1)(Cn1cncn1)c1ccc(F)cc1F [fluconazole] (first compound 12.5 µM),0.107 ± 0.0069
7,CCCCC[C@H](CC(=O)NO)C(=O)N[C@H](C(=O)N1CCC[C@H]1CO)C(C)C [Actinonin] + C[C@@H]1[C@H](O)[C@@H](C)/C=C/C=C/C=C/C=C/C=C/C=C/C=C/[C@H](O[C@@H]2O[C@H](C)[C@@H](O)[C@H](N)[C@@H]2O)C[C@@H]2O[C@](O)(C[C@@H](O)C[C@@H](O)[C@H](O)CC[C@@H](O)C[C@@H](O)CC(=O)O[C@H]1C)C[C@H](O)[C@H]2C(=O)O [amphotericin B] (first compound 12.5 µM),0.191 ± 0.0077
8,NC(=O)c1cccc(-c2cccc(OC(=O)NC3CCCCC3)c2)c1 + OC(Cn1cncn1)(Cn1cncn1)c1ccc(F)cc1F [fluconazole] (first compound 12.5 µM),0.118 ± 0.0073
9,CC(C)C[C@H](NC(=O)[C@@H](O)[C@H](N)Cc1ccccc1)C(=O)O [Bestatin·HCl] + C[C@@H]1[C@H](O)[C@@H](C)/C=C/C=C/C=C/C=C/C=C/C=C/C=C/[C@H](O[C@@H]2O[C@H](C)[C@@H](O)[C@H](N)[C@@H]2O)C[C@@H]2O[C@](O)(C[C@@H](O)C[C@@H](O)[C@H](O)CC[C@@H](O)C[C@@H](O)CC(=O)O[C@H]1C)C[C@H](O)[C@H]2C(=O)O [amphotericin B] (first compound 12.5 µM),0.211 ± 0.0059
10,C[C@H](NC(=O)[C@@H]1CCCN1C(=O)[C@@H]1CCCN1C(=O)[C@@H](O)[C@H](N)Cc1ccccc1)C(N)=O [Apstatin] + CC[C@H](C)C[C@H](C)CCCCCCCCC(=O)N[C@H]1C[C@@H](O)[C@@H](NCCN)NC(=O)[C@@H]2[C@@H](O)CCN2C(=O)[C@H]([C@H](O)CCN)NC(=O)[C@H]([C@H](O)[C@@H](O)c2ccc(O)cc2)NC(=O)[C@@H]2C[C@@H](O)CN2C(=O)[C@H]([C@@H](C)O)NC1=O [caspofungin] (first compound 12.5 µM),0.185 ± 0.0079
11,CCC(C)[C@H](NS(=O)(=O)c1cccc2ccccc12)C(=O)N[C@H](C=O)Cc1c[nH]c2ccccc12 (stereo partly specified) + C[C@@H]1[C@H](O)[C@@H](C)/C=C/C=C/C=C/C=C/C=C/C=C/C=C/[C@H](O[C@@H]2O[C@H](C)[C@@H](O)[C@H](N)[C@@H]2O)C[C@@H]2O[C@](O)(C[C@@H](O)C[C@@H](O)[C@H](O)CC[C@@H](O)C[C@@H](O)CC(=O)O[C@H]1C)C[C@H](O)[C@H]2C(=O)O [amphotericin B] (first compound 12.5 µM),0.188 ± 0.0088
12,CCCCCCCCCC(=O)N[C@@H](CCCN=C(N)N)C(=O)N[C@H](C(=O)N[C@@H](CCCCN)C(=O)N[C@@H](CCCN=C(N)N)C(=O)CCl)C(C)C + CC[C@H](C)C[C@H](C)CCCCCCCCC(=O)N[C@H]1C[C@@H](O)[C@@H](NCCN)NC(=O)[C@@H]2[C@@H](O)CCN2C(=O)[C@H]([C@H](O)CCN)NC(=O)[C@H]([C@H](O)[C@@H](O)c2ccc(O)cc2)NC(=O)[C@@H]2C[C@@H](O)CN2C(=O)[C@H]([C@@H](C)O)NC1=O [caspofungin] (first compound 4 µM),0.141 ± 0.018
13,CC(C)(C)NC(=O)[C@@H]1C[C@@H]2CCCC[C@@H]2CN1C[C@@H](O)[C@H](Cc1ccccc1)NC(=O)[C@H](CC(N)=O)NC(=O)c1ccc2ccccc2n1 [saquinavir] + OC(Cn1cncn1)(Cn1cncn1)c1ccc(F)cc1F [fluconazole] (first compound 12.5 µM),0.112 ± 0.009
14,CC1(C)C[C@@H]1C(=O)N/C(=C\CCCCSC[C@H](N)C(=O)O)C(=O)O [Cilastatin] + OC(Cn1cncn1)(Cn1cncn1)c1ccc(F)cc1F [fluconazole] (first compound 12.5 µM),0.162 ± 0.012
15,CCCCCCCCCC(=O)N[C@@H](CCCN=C(N)N)C(=O)N[C@H](C(=O)N[C@@H](CCCCN)C(=O)N[C@@H](CCCN=C(N)N)C(=O)CCl)C(C)C + OC(Cn1cncn1)(Cn1cncn1)c1ccc(F)cc1F [fluconazole] (first compound 4 µM),0.108 ± 0.005
16,CSCCC(C=O)NC(=O)C(CC(C)C)NC(=O)[C@H](CC(C)C)NC(C)=O (stereo partly specified) [Calpain Inhibitor II (ALLM)] + CC[C@H](C)C[C@H](C)CCCCCCCCC(=O)N[C@H]1C[C@@H](O)[C@@H](NCCN)NC(=O)[C@@H]2[C@@H](O)CCN2C(=O)[C@H]([C@H](O)CCN)NC(=O)[C@H]([C@H](O)[C@@H](O)c2ccc(O)cc2)NC(=O)[C@@H]2C[C@@H](O)CN2C(=O)[C@H]([C@@H](C)O)NC1=O [caspofungin] (first compound 12.5 µM),0.178 ± 0.0059
